Source: PubChem BioAssay (Tox21)
“And” between values parts separate entries of the source, which are not always exact repeats. Identical values can stand only once. Results filed as inconclusive are left out. Where a call stands in place of a potency, no number is given. The source made the active and inactive calls. Unless noted, calls follow the shape of the dose curve; as a rule, active = well fitted curve in the direction sought with a large enough effect in the repeat runs; inconclusive = weak or mixed curves; inactive = no such curve, though single readings can be large; an effect the other way counts as inactive or inconclusive.

Legend:
[1] = qHTS assay to identify small molecule antagonists of the glucocorticoid receptor (GR) signaling pathway - cell viability counter screen (AID 720693); also: nearly all actives have a fitted effect of over 55% in size
[2] = qHTS assay to identify small molecule antagonists of the androgen receptor (AR) signaling pathway - cell viability counter screen (AID 743033; also: nearly all actives have a fitted effect of over 45% in size; also: potency is read from the fitted curve at half-maximal effect)
[3] = qHTS assay to identify small molecule antagonists of the androgen receptor (AR) signaling pathway using the MDA cell line - cell viability counter screen (AID 743041; also: nearly all actives have a fitted effect of over 45% in size; also: potency is read from the fitted curve at half-maximal effect)
Summary of the method: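 Viability read by CellTiter-Fluor fluorescence in the same wells as the antagonist screen, added after 15.5 h of a 16 h, 37C exposure. Human breast carcinoma MDA-kb2 AR-luc cells, compounds co-dosed with agonist R1881.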

[4] = qHTS assay for identifying genotoxic compounds that show differential cytotoxicity against isogenic chicken DT40 cell lines with known DNA damage response pathways - wild type cell line (AID 743012); also: nearly all actives have a fitted effect of over 60% in size; also: potency is read from the fitted curve at half-maximal effect
Summary of the method: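 300 wt DT40 cells/well; cpd (DMSO) pintool-transferred after ~0.5 h at 37 C/5% CO2; 40 h incubation; CellTiter-Glo added, 30 min RT; luminescence read.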

[5] = qHTS assay for identifying genotoxic compounds that show differential cytotoxicity against isogenic chicken DT40 cell lines with known DNA damage response pathways - Rev3 mutant cell line (AID 743014); also: nearly all actives have a fitted effect of over 55% in size; also: potency is read from the fitted curve at half-maximal effect
[6] = qHTS assay for identifying genotoxic compounds that show differential cytotoxicity against isogenic chicken DT40 cell lines with known DNA damage response pathways - Rad54/Ku70 mutant cell line (AID 743015); also: nearly all actives have a fitted effect of over 60% in size; also: potency is read from the fitted curve at half-maximal effect
[7] = target: Androgen receptor (Homo sapiens) (UniProt P10275); assay: qHTS assay to identify small molecule agonists of the androgen receptor (AR) signaling pathway using the MDA cell line (AID 743040; also: nearly all actives have a fitted effect of over 20% in size)
Androgen receptor (Homo sapiens), sequence (P10275 whole entry, looked up): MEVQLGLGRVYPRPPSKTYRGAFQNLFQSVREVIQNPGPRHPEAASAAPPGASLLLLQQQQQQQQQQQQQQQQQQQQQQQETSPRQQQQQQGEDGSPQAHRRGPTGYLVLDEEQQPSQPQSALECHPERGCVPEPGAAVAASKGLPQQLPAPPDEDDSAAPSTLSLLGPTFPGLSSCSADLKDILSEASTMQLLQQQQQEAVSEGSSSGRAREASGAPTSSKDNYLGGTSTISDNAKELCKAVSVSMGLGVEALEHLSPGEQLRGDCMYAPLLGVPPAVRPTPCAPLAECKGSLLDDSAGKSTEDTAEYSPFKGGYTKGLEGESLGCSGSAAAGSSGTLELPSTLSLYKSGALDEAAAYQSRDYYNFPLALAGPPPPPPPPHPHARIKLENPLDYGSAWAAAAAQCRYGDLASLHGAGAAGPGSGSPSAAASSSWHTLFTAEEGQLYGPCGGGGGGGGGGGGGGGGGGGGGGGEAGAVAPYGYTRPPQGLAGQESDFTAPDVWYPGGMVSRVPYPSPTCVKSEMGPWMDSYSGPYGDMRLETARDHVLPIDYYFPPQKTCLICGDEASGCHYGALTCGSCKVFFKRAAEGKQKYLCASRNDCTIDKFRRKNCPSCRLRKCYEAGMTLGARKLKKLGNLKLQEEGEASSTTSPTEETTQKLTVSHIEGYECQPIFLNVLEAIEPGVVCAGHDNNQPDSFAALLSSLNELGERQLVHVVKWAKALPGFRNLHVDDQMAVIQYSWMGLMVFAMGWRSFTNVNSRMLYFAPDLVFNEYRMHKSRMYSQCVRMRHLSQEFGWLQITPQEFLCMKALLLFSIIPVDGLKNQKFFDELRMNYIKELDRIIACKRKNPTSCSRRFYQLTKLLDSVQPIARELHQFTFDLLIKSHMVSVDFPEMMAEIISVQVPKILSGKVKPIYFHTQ
Summary of the method: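 Luciferase agonist assay: 16 h compound exposure at 37C without CO2 in MDA-kb2 AR-luc cells, whose MMTV promoter responds to both AR and GR. Luminescence measured after 30 min room-temperature incubation with ONE-Glo.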

[8] = target: Androgen receptor (Homo sapiens) (UniProt P10275); assay: qHTS assay to identify small molecule antagonists of the androgen receptor (AR) signaling pathway using the MDA cell line (AID 743042; also: potency is read from the fitted curve at half-maximal effect; nearly all actives have a fitted effect of over 55% in size)
Summary of the method: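 Antagonist mode: compounds plus R1881 agonist added to MDA-kb2 AR-luc cells, incubated 16 h at 37C. Luciferase reporter luminescence quantified, with multiplexed CellTiter-Fluor readout for cell viability.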

[9] = target: Androgen receptor (Homo sapiens) (UniProt P10275); assay: qHTS assay to identify small molecule agonists of the androgen receptor (AR) signaling pathway (AID 743036; active = well fitted activation curve with a large enough effect in the signal ratio in the repeat runs, with a control signal flat, not every such curve was filed as active; the % refers to the signal ratio)
Summary of the method: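 AR-UAS-bla HEK293 cells, plated 4 h before dosing, were treated with compound for 16 h at 37C. beta-Lactamase reporter read after 2 h with LiveBLAzer B/G FRET substrate at room temperature.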

SMILES	Potency [1]	Potency [2]	Potency [3]	Potency [4]	Potency [5]	Potency [6]	Potency [7]	Potency [8]	Potency [9]
N=C(N)c1ccc(/C=C/c2ccc(C(=N)N)cc2O)cc1	inactive	inactive	inactive						
CC(=O)NC[C@H]1CN(c2ccc(N3CCOCC3)c(F)c2)C(=O)O1	inactive	inactive	inactive						
CN1CCN(CCCN2c3ccccc3Sc3ccc(C(F)(F)F)cc32)CC1				5.31 µM (active)	2.11 µM (active)	5.31 µM (active)			
O=C(N[C@H](CO)[C@H](O)c1ccc([N+](=O)[O-])cc1)C(Cl)Cl		inactive	inactive	5.96 µM (active) and 15.4 µM (active)	7.5 µM (active) and 17.2 µM (active)	8.41 µM (active) and 19.7 µM (active)			
CCCCCCCC[N+](C)(C)CCCCCCCC		16.9 µM (active) and 12 µM (active)	21.1 µM (active)	668 nM (active) and 531 nM (active)	1.19 µM (active) and 1.06 µM (active)	1.33 µM (active) and 944 nM (active)			
CN1CCN(c2ccccc2/C=C2\SCCN(c3ccc(Cl)c(Cl)c3)C2=O)CC1				4.33 µM (active)	2.73 µM (active)	5.45 µM (active)			
CO[C@H](C(=O)[C@@H](O)[C@@H](C)O)C1Cc2cc3cc(O[C@H]4C[C@@H](O[C@H]5C[C@@H](O)[C@H](O)[C@@H](C)O5)[C@@H](O)[C@@H](C)O4)c(C)c(O)c3c(O)c2C(=O)[C@H]1O[C@H]1C[C@@H](O[C@H]2C[C@@H](O[C@H]3C[C@](C)(O)[C@H](O)[C@@H](C)O3)[C@H](O)[C@@H](C)O2)[C@H](O)[C@@H](C)O1 (stereo partly specified)		inactive	inactive	94.4 nM (active) and 47.3 nM (active)	84.1 nM (active) and 37.6 nM (active)	75 nM (active) and 33.5 nM (active)	inactive	473 nM (active) and 266 nM (active)	
CC1(C)S[C@@H]2[C@H](NC(=O)[C@H](N)c3ccc(O)cc3)C(=O)N2[C@H]1C(=O)O		inactive	inactive	inactive	inactive	inactive	inactive		inactive
C[S+](CC[C@H](N)C(=O)O)C[C@H]1O[C@@H](n2cnc3c(N)ncnc32)[C@H](O)[C@@H]1O (stereo partly specified)		inactive	inactive	inactive	inactive	inactive			
CC(C)(C)C(=O)OCC(=O)[C@H]1CC[C@H]2[C@@H]3CCC4=CC(=O)CC[C@]4(C)[C@H]3CC[C@]12C		inactive	inactive	inactive	inactive	inactive			
C=CC(N)CCC(=O)O (stereo unspecified)		inactive	inactive	inactive	inactive	inactive			
CCCn1c(=O)[nH]c(=O)c2[nH]cnc21		inactive	inactive	inactive	inactive	inactive			
SC1CCCCC1		inactive	inactive	inactive	inactive	inactive			
